Data published in the supplement of paper PMC10646978.
± gives the standard deviation.

Experiments:
Details in all cases: modulator concentration 10 µM
[1] = test system: RAW-Dual (murine macrophage reporter line); experiment: NF-kB reporter (SEAP) activity fold change vs agonist alone; higher = enhanced NF-kB activity
Procedure, shortened: (§1)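 In 384-well plates holding 50 000 RAW-Dual murine macrophage reporter cells per well, compound at 10 μM final was pre-incubated for 1 hour at 37 °C, after which a PRR agonist was added overnight. Supernatant SEAP read with QUANTI-Blue at 620 nm absorbance reported NF-κB, and Lucia luciferase read with QUANTI-Luc luminescence reported IRF. Fold change values come from dividing each reporter signal by the mean of agonist-only control wells on the same plate, averaged over replicate plates with propagated errors.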

[2] = test system: RAW-Dual (murine macrophage reporter line); experiment: IRF reporter (Lucia luciferase) activity fold change vs agonist alone; higher = enhanced IRF activity
Procedure, shortened: as §1

[3] = test system: RAW-Dual (murine macrophage reporter line); experiment: viability score (confluency relative to resting cells, overnight) (fraction); higher = more viable, active = viable (0.7 or more)
Procedure, shortened: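 In 384-well plates, RAW-Dual macrophages received compound at a final 10 μM overnight. Two confluency masks were then made with IncuCyte software from IncuCyte images of all imaged wells. The viability score is defined as confluency relative to resting cells. Passing the cutoff required both masks to lie above 70% of resting cells.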

[4] = agonist: CpG ODN 1826 0.5 ug/mL

SMILES | NF-kB reporter [1, 4] | NF-kB reporter ([1]; agonist: LPS 0.1 ug/mL) | NF-kB reporter ([1]; agonist: MPLA […]) | IRF reporter ([2]; agonist: 3'3'-cGAMP 10 ug/mL) | IRF reporter ([2]; agonist: LPS 0.1 ug/mL) | IRF reporter ([2]; agonist: MPLA […]) | viability score [3]
O=C(CCCN1C(=O)c2cccc3cccc(c23)C1=O)NCCO | 1.04 ± 0.061 | 0.976 ± 0.078 | 0.963 ± 0.025 | 1 ± 0.072 | 1.12 ± 0.052 | 1.05 ± 0.1 | 0.995 (active)
C#CCCCCCCCCCCCC(O)CC(O)COC(C)=O (stereo unspecified) | 1.1 ± 0.34 | 1.06 ± 0.055 | 1.13 ± 0.083 | 0.832 ± 0.11 | 1.17 ± 0.19 | 1.41 ± 0.19 | 1 (active)
NCCCC(=O)O | 1.18 ± 0.28 | 0.974 ± 0.1 | 1.01 ± 0.083 | 0.981 ± 0.04 | 1.3 ± 0.19 | 1.3 ± 0.14 | 0.995 (active)
O=C(NCCCn1ccc2cccnc21)c1ccccc1C(F)(F)F | 0.946 ± 0.091 | 1.1 ± 0.092 | 1.03 ± 0.18 | 1.06 ± 0.056 | 1.16 ± 0.1 | 1.45 ± 0.15 | 0.978 (active)
CS(=O)(=O)N(CC(=O)NCC1CCCO1)c1ccc(Cl)c(C(F)(F)F)c1 (stereo unspecified) | 0.751 ± 0.071 | 0.821 ± 0.039 | 1.01 ± 0.09 | 0.993 ± 0.046 | 1.35 ± 0.095 | 1.52 ± 0.15 | 0.998 (active)
CC1(C)OC(=O)C=CC2(C)C1CC(O)C1(C)C2CCC2(C)C(c3ccoc3)OC(=O)C3OC321 (stereo unspecified) | 1.29 ± 0.35 | 1.1 ± 0.11 | 1.06 ± 0.14 | 0.944 ± 0.032 | 1.22 ± 0.15 | 1.24 ± 0.17 | 0.99 (active)
CN1CCN(C(CC(=O)Nc2cccc(C(F)(F)F)c2)C(=O)O)CC1 (stereo unspecified) | 1.02 ± 0.051 | 1.09 ± 0.086 | 0.859 ± 0.038 | 0.979 ± 0.049 | 1.16 ± 0.1 | 1.17 ± 0.26 | 0.999 (active)
CC(=O)Oc1ccc2c(c1)c(C(C)=O)c(C)n2C | 0.859 ± 0.071 | 0.972 ± 0.1 | 0.963 ± 0.091 | 0.783 ± 0.028 | 1.13 ± 0.15 | 1.27 ± 0.25 | 1.02 (active)
N=C1NC(=O)C(=Cc2ccc(-c3ccc(F)cc3)o2)S1 | 0.507 ± 0.047 | 0.632 ± 0.042 | 0.964 ± 0.043 | 1.02 ± 0.17 | 0.989 ± 0.15 | 0.798 ± 0.13 | 1 (active)
Nc1ncn([C@H]2C[C@H](O)[C@@H](CO)O2)c(=O)n1 | 1.3 ± 0.11 | 0.995 ± 0.054 | 1.15 ± 0.061 | 1.84 ± 0.32 | 1.09 ± 0.048 | 1.39 ± 0.27 | 0.963 (active)
O=C(Nc1ccc(-c2cn3ccsc3n2)cc1)C1CCCC1 | 1.14 ± 0.09 | 1.1 ± 0.15 | 1.37 ± 0.13 | 0.69 ± 0.027 | 1.23 ± 0.18 | 1.38 ± 0.23 | 0.962 (active)
CN(C)c1ncc(NC(=O)c2ccc(Oc3ncccn3)cc2)c(N(C)C)n1 | 0.856 ± 0.086 | 0.953 ± 0.075 | 0.849 ± 0.065 | 0.991 ± 0.053 | 1.2 ± 0.083 | 1.08 ± 0.14 | 0.985 (active)
Cc1cccc(C)c1OCC(C)N.Cl (stereo unspecified) | 1.17 ± 0.25 | 1.25 ± 0.23 | 0.953 ± 0.058 | 0.89 ± 0.061 | 1.33 ± 0.29 | 1.04 ± 0.13 | 0.968 (active)
